Compounds with a hit are over-represented: about 7.9% of the library has one in this group of screens.
FMDV antiviral – antivirals against foot and mouth disease virus. FMDV antiviral cell-based qHTS. Potency, µM (doses to about 57.9 µM), without a hit: at the top dose activity change, negative = inhibition, actives largely listed as inhibitors. hit rate 1.2% among 410,000. AID 1159524; calls by dose curve; tested in HEK293T cells; further: read-out not given here; potency means the concentration at half of the fitted maximal effect; nearly all actives have a fitted effect of over 45% in size
Marburg entry inh – blocks Marburg virus binding to or entry into cells. Marburg virus pseudotyped entry inhibition, cell reporter. Potency, µM (top dose mostly 37.8 µM), for inactives: at the top dose activity change, negative = inhibition, usual class: inhibitors. hit rate 1.8% among 300,000; calls by dose curve; tested in HEK293 cells; further: potency means the concentration at half of the fitted maximal effect
HCV inhibitor – inhibitors of hepatitis C virus infection. Huh7.5.1 HCVcc-Cre infection, luciferase reporter, 44 h. Potency, µM (highest dose often 41.8 µM), without a hit: at the top dose activity change, negative = inhibition, most hits filed as inhibitors. hit rate 3.4% among 340,000. AID 651820; active means well fitted inhibition curve with a large enough effect; inconclusive means small, poorly fitted or top-dose-only effect, or another doubt; inactive means no such curve, though single readings can be large or run the other way; further: potency means the concentration at half of the fitted maximal effect
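Infectious HCV cell culture screen: compound-treated cells (1,000/well, pre-plated 4 h) are infected with HCVcc-Cre at roughly 0.5 moi and grown 44 h. Infection is quantified by luciferase signal after 15 min substrate incubation at room temperature.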
HCMV inh – inhibitors of human cytomegalovirus; HFF cells, HCMV-luciferase reporter, 72 h; stronger effect = lower value; activity change, negative = inhibition, % at 57.5 µM; hit rate 4.5% among 410,000; AID 1259415; in the data active means activity change below about -60%; inconclusive means no clear call, values can overlap the other calls; inactive means above about -39%
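Luciferase read-out from HCMV-luciferase-infected HFFs (MOI 1 PFU/cell) 72 h post infection at 37C; compounds added after 16 h cell attachment; activity normalized between buffer-only basal and Salinomycin (10uM) inhibitor controls.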
Lassa entry inh – blocks Lassa virus binding to or entry into cells | Lassa virus pseudotype entry inhibition, cell reporter | Potency, µM (doses to about 37.9 µM), inactives show top-dose activity change, negative = inhibition, most hits filed as inhibitors | hit rate 1.2% among 300,000 | AID 540256; calls by dose curve; tested in HEK293 cells; further: potency means the concentration at half of the fitted maximal effect; nearly all actives have a fitted effect of over 50% in size
The depositor's hits bear a star; ? = inconclusive; · = not tested or not shown; ! = not confirmed by another sample; [ ] = dose if it differs, or a comment. On the % scale 0 is the no-effect control and ±100 the full control effect.

SMILES	FMDV antiviral	Marburg entry inh	HCV inhibitor	HCMV inh	Lassa entry inh
Cn1c(SCC(=O)NC2CCCc3ccccc32)nnc1C1CC1 (stereo not given)	-3.1%	5.0%	18.1%	-7.1	18.4%
COc1cc(NC(=O)CSc2ncnc3c2cnn3Cc2ccccc2)cc(OC)c1	4.3%	?	?	-1.1	-0.8%
Cc1cc(N2CCOCC2)n2nc(C)c(-c3ccccc3)c2n1	?	-1.1%	11.2µM*	63.8	-14.1%
Cc1oc(-c2ccccc2NC(=O)c2ccsc2)nc1CN(C)CC1CC=CCC1 (stereo not given)	-12.8%	·	·	·	·
CC(C)CC(=O)OCc1cc(=O)n2nc(C3CCCCC3)sc2n1	39.4%	·	·	9.7	2.2%[46.1 µM]
NC(=S)NN=C1CCC(C2CCCCC2)CC1 (stereo not given)	-18.2%	?	?	-79.5*	-20.1%[46.1 µM]
CCC(C)N1C(=O)/C(=C\c2cnc(N(C)C)nc2)C(=O)NC1=S (stereo not given)	22.4µM*	?	14.7%	-39.2	6.1%
COc1ccccc1N1CCN(CCCNC(=O)C2CCCN(c3ncnc4c3nc3n4CCCCC3)C2)CC1 (stereo not given)	?	·	12.6µM*	-31.5	·
O=C(COc1ccccc1)NCC(=O)N/N=C/c1ccc(Cl)cc1	-14.5%	·	-4.8%	-3.5	·
COc1cccc(CNC(=O)COc2cc3c(c4oc(=O)cc(C)c24)CCC(C)(C)O3)c1	?	·	1.41µM*	?	·
CCOc1ccc(NC(=O)CCCn2c(C)c3cnn(-c4ccccc4)c(=O)c3c2C)cc1	-18.9%	-0.1%[46.1 µM]	·	-8.0	-0.9%[46.1 µM]
CC(=O)Nc1ccc(Nc2cc(C)nc3c(-c4ccccc4)cnn23)cc1	?	?	?	-91.7*	?
O=[N+]([O-])c1cc(/C=N/O)ccc1SCc1ccccc1	7.5%	6.5%	-5.6%	-65.7*	11.9%
CC(=O)N1CCOc2cc(S(=O)(=O)Nc3c(C)cccc3C(C)C)c(Cl)cc21	30.1%	·	·	7.4	6.1%[46.1 µM]
COc1ccccc1C(=O)Nc1ccc(C(=O)OCc2cc(=O)n3nc(C)sc3n2)cc1	15.8µM*	·	·	70.2	22.4%[46.1 µM]
O=[N+]([O-])c1ccc(N2CCN(Cc3ccncc3)CC2)cc1	-17.9%	·	0.4%	-89.5*	·
COc1ccc(Nc2nc(N)c3cc(OC)c(OC)cc3n2)cc1	-0.6%	11.2µM*	·	-35.9	18.6%[46.1 µM]
COc1cccc(-c2cc3nc(-c4ccccc4)cc(N4CCCC(O)C4)n3n2)c1 (stereo not given)	-24.5%	·	3.98µM*	-32.6	·
Cc1nnc(Sc2cc(NCCCO)c([N+](=O)[O-])c3nonc23)s1	?	-6.3%[46.1 µM]	10µM*	57.3	?
O=C(c1ccc2nc(Cc3ccccc3F)oc2c1)N1CCCC1	24.6%	?	1.8%	155.1	6.31µM*
COc1ccccc1/C=C/CN1CCSCC1	7.6%	-8.8%	-16.0%	-4.1	1.0%
COc1ccc(-c2c(C)nn3c(-c4ccccc4)cc(C)nc23)cc1	-29.1%	·	11.2µM*	14.2	·
COc1ccc(N2CCN(C(=O)C3Cc4ccccc4N3C(C)=O)CC2)cc1 (stereo not given)	-0.5%	·	·	31.7	11.8%[46.1 µM]
Clc1ccccc1Nc1nc(-c2cccnc2)cs1	5.9%	?	?	-2.0	?
CNS(=O)(=O)c1cn(CC(=O)N2CCN(c3ccc(C)cc3C)CC2)cc1S(=O)(=O)NC	-4.4%	·	·	0.0	4.7%[46.1 µM]
SMILES	FMDV antiviral	Marburg entry inh	HCV inhibitor	HCMV inh	Lassa entry inh
COc1ccc(C(=O)/C=C/c2ccc(N3CCCCC3)c([N+](=O)[O-])c2)cc1	-21.1%	-18.5%	?	-30.7	10.3%
CCOC(=O)N1CCN(C(=O)c2ccc(CSc3ccc(Cl)cc3)cc2)CC1	25.1µM*	?	?	-71.2*	?
CC(=O)N1CCc2cc(S(=O)(=O)NCCC(=O)NC3CCCCCC3)ccc21	-14.4%	·	-27.9%	?	·
COc1ccc(-c2c(-c3cc(OC)c(OC)c(OC)c3)noc2C)cn1	7.3%	·	-18.9%	·	·
NC1=NC[C@@H](CC2CCCCC2)N1CCc1cc(C(F)(F)F)cc(C(F)(F)F)c1	35.5µM*	·	?	·	·
Cc1ccc2nc(NC(=O)c3ccc(S(=O)(=O)N4CCCc5ccccc54)cc3)sc2c1	?	?	?	-90.0*!	?
Cc1c(N)nc([C@H](CC(N)=O)NC[C@H](N)C(N)=O)nc1C(=O)N[C@H](C(=O)N[C@H](C)[C@@H](O)[C@H](C)C(=O)N[C@H](C(=O)NCCc1nc(-c2nc(C(=O)NCCCCN=C(N)N)cs2)cs1)[C@@H](C)O)[C@@H](O[C@@H]1O[C@@H](CO)[C@@H](O)[C@H](O)[C@@H]1O[C@H]1O[C@H](CO)[C@@H](O)[C@H](OC(N)=O)[C@@H]1O)c1cnc[nH]1	-3.3%	·	·	·	·

Screens as filed in PubChem BioAssay.
